Measured values published in PubChem BioAssay (NCI).
This is part of a sample that, as a whole, favours compounds with a hit. Of some 79,000 tested, about 15% had one in any assay. A number with no mark means an inactive call. The source made the active and inactive calls. Rule as the data show it: active = growth inhibition above about 70%; inactive = the rest.

Key:
[1] = NCI Yeast Anticancer Drug Screen. Data for the rad52 strain (AID 147);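 also: 0% = growth of vehicle-treated control cultures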; conditions: S. cerevisiae rad52 mutant growth inhibition, active compounds read high
Summary of the method: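 Measured: yeast growth inhibition. System: strain with a defined DNA damage repair alteration. Reference: vehicle-treated control cultures.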

[2] = NCI Yeast Anticancer Drug Screen. Data for the wt1 strain (AID 149);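 also: 0% = growth of vehicle-treated wt1 cultures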; conditions: S. cerevisiae wt1 strain (SPY 50644) growth inhibition, active compounds read high
Summary of the method: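 Vehicle-normalised growth inhibition; strain wt1; compound exposure.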

[3] = NCI Yeast Anticancer Drug Screen. Data for the rad50EPP+ strain (AID 151);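 also: 0% = growth of vehicle-treated control cultures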; conditions: S. cerevisiae rad50 mutant strain, active compounds read high
Summary of the method: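 One strain with a rad50 alteration (rad50EPP+) was compound-treated, its growth then compared to that of vehicle controls.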

[4] = NCI Yeast Anticancer Drug Screen. Data for the mgt1 strain (AID 153); conditions: S. cerevisiae mgt1 mutant growth inhibition, active compounds read high
Summary of the method: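 After exposure of the mgt1 yeast mutant to compound, growth was measured and reported as inhibition compared with vehicle controls.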

[5] = NCI Yeast Anticancer Drug Screen. Data for the rad50 strain (AID 155);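 also: 0% = growth of vehicle-only cultures of the same strain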; conditions: S. cerevisiae rad50 strain growth inhibition, active compounds read high
Summary of the method: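 A DNA repair-deficient yeast mutant serves as the test organism; compound-induced growth inhibition is calculated against vehicle-treated cells.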

[6] = NCI Yeast Anticancer Drug Screen. Data for the mec2-1 strain (AID 157); conditions: S. cerevisiae mec2-1 strain, active compounds read high
Summary of the method: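 Test agents were screened against the mec2-1 yeast strain, with defined DNA repair or cell cycle alteration. Growth was scored as inhibition against vehicle-only controls.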

[7] = NCI Yeast Anticancer Drug Screen. Data for the rad14 strain (AID 159);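 also: 0% = growth of vehicle-treated control cultures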; conditions: S. cerevisiae rad14 strain growth inhibition, active compounds read high
Summary of the method: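 Vehicle-treated cultures served as the baseline for growth inhibition of a DNA repair-mutant yeast strain exposed to each compound.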

[8] = NCI Yeast Anticancer Drug Screen. Data for the sgs1 mgt1 strain (AID 161);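 also: 0% = growth of cultures given vehicle only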; conditions: S. cerevisiae sgs1 mgt1 strain, active compounds read high
Summary of the method: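 Genetically altered yeast, compound exposure, growth inhibition relative to vehicle.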

[9] = NCI Yeast Anticancer Drug Screen. Data for the CLN2oe strain (AID 163);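 also: 0% = growth of vehicle-only control cultures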; conditions: S. cerevisiae CLN2oe strain, active compounds read high
Summary of the method: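 Here, growth inhibition in a cell-cycle-altered yeast strain after compound exposure was quantified against vehicle control growth.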

[10] = NCI Yeast Anticancer Drug Screen. Data for the cln2 rad14 strain (AID 165);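 also: 0% = growth equal to vehicle treated cultures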; conditions: S. cerevisiae cln2 rad14 strain, active compounds read high
Summary of the method: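 Growth of compound-exposed yeast (cln2 rad14 genotype) measured and expressed as inhibition relative to vehicle.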

[11] = NCI Yeast Anticancer Drug Screen. Data for the bub3 strain (AID 167); conditions: S. cerevisiae bub3 mutant strain, active compounds read high
Summary of the method: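 Inhibition values come from growth of compound-treated mutant yeast normalised to vehicle-treated controls.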

[12] = NCI Yeast Anticancer Drug Screen. Data for the wt2 strain (AID 169);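 also: 0% = growth of vehicle-treated yeast cultures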; conditions: S. cerevisiae wt2 strain growth inhibition, active compounds read high
Summary of the method: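 Genetically defined yeast strains from a DNA-repair/cell-cycle panel were used. Compound-exposed yeast growth was measured, and the inhibition was calculated relative to vehicle treatment.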

[13] = NCI Yeast Anticancer Drug Screen. Data for the mlh1 strain (AID 171);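 also: 0% = growth of vehicle-treated control cultures of the same strain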; conditions: S. cerevisiae mlh1 strain growth inhibition, active compounds read high
Summary of the method: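 Here the genetically defined yeast mutant is grown with each compound, and the extent to which its growth falls below that of vehicle-exposed cells is reported.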

[14] = NCI Yeast Anticancer Drug Screen. Data for the sgs1 strain (AID 173);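 also: 0% = growth of vehicle-only control cultures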; conditions: S. cerevisiae sgs1 mutant, active compounds read high
Summary of the method: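 Relative growth inhibition, referenced to vehicle, was determined in a yeast strain with a defined alteration affecting DNA damage repair or cell cycle control after compound exposure.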

[15] = NCI Yeast Anticancer Drug Screen. Data for the mlh1 rad18 strain (AID 175); conditions: S. cerevisiae mlh1 rad18 strain growth inhibition, active compounds read high
Summary of the method: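 In this whole-cell yeast screen, a strain with altered DNA damage repair is challenged with compound, and its growth is measured against matched vehicle-treated controls.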

[16] = NCI Yeast Anticancer Drug Screen. Data for the rad18 strain (AID 177); conditions: S. cerevisiae rad18 mutant growth inhibition, active compounds read high
Summary of the method: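 Screen uses a yeast strain with a defined lesion in DNA damage repair; compound effect is read as loss of growth compared to untreated vehicle cultures.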

[17] = at 5.0 µM (retest, dose inferred, filed as 0.5)
[18] = at 50.0 µM (retest, dose inferred, filed as 5.0)

Compound: CCN(CC)CCCNc1ccc([N+](=O)[O-])c2nc3ccc(OC)cc3c(NCCCN(CC)CC)c12
- growth inhibition ([1]; at 1.2 µM): 15%
- growth inhibition ([1]; at 3.7 µM): 6%
- growth inhibition ([1]; at 11.0 µM): 9%
- growth inhibition ([1]; at 33.0 µM): 11%
- growth inhibition ([1]; at 100.0 µM): 19%
- growth inhibition ([2]; at 1.2 µM): -81%
- growth inhibition ([2]; at 3.7 µM): 0%
- growth inhibition ([2]; at 11.0 µM): -2%
- growth inhibition ([2]; at 33.0 µM): -2%
- growth inhibition ([2]; at 100.0 µM): 0%
- growth inhibition ([3]; at 1.2 µM): 0%
- growth inhibition ([3]; at 3.7 µM): 3%
- growth inhibition ([3]; at 11.0 µM): 4%
- growth inhibition ([3]; at 33.0 µM): 9%
- growth inhibition ([3]; at 100.0 µM): 13%
- growth inhibition ([4]; at 1.2 µM): 2%
- growth inhibition ([4]; at 3.7 µM): 2%
- growth inhibition ([4]; at 11.0 µM): 3%
- growth inhibition ([4]; at 33.0 µM): 1%
- growth inhibition ([4]; at 100.0 µM): 1%
- growth inhibition ([5]; at 1.2 µM): -2%
- growth inhibition ([5]; at 3.7 µM): -1%
- growth inhibition [5, 17]: 23%
- growth inhibition ([5]; at 11.0 µM): -1%
- growth inhibition ([5]; at 33.0 µM): 4%
- growth inhibition [5, 18]: 18%
- growth inhibition ([5]; at 50.0 µM): 66.5%
- growth inhibition ([5]; at 100.0 µM): 9%
- growth inhibition ([6]; at 1.2 µM): -1%
- growth inhibition ([6]; at 3.7 µM): 2%
- growth inhibition [6, 17]: 6%
- growth inhibition ([6]; at 11.0 µM): -2%
- growth inhibition ([6]; at 33.0 µM): 1%
- growth inhibition [6, 18]: 26%
- growth inhibition ([6]; at 50.0 µM): 5.05%
- growth inhibition ([6]; at 100.0 µM): 1%
- growth inhibition ([7]; at 1.2 µM): -1%
- growth inhibition ([7]; at 3.7 µM): 0%
- growth inhibition ([7]; at 11.0 µM): -1%
- growth inhibition ([7]; at 33.0 µM): 0%
- growth inhibition ([7]; at 100.0 µM): 1%
- growth inhibition [8, 17]: -8%
- growth inhibition [8, 18]: 20%
- growth inhibition ([8]; at 50.0 µM): 13%
- growth inhibition ([9]; at 1.2 µM): -10%
- growth inhibition ([9]; at 3.7 µM): -9%
- growth inhibition ([9]; at 11.0 µM): -4%
- growth inhibition ([9]; at 33.0 µM): -6%
- growth inhibition ([9]; at 100.0 µM): -2%
- growth inhibition [10, 17]: 43%
- growth inhibition [10, 18]: 57%
- growth inhibition ([10]; at 50.0 µM): 24.8%
- growth inhibition ([11]; at 1.2 µM): -6%
- growth inhibition ([11]; at 3.7 µM): -7%
- growth inhibition [11, 17]: 14%
- growth inhibition ([11]; at 11.0 µM): -7%
- growth inhibition ([11]; at 33.0 µM): -6%
- growth inhibition [11, 18]: 6%
- growth inhibition ([11]; at 50.0 µM): 13.4%
- growth inhibition ([11]; at 100.0 µM): -4%
- growth inhibition ([12]; at 1.2 µM): -2%
- growth inhibition ([12]; at 3.7 µM): 0%
- growth inhibition ([12]; at 11.0 µM): 1%
- growth inhibition ([12]; at 33.0 µM): -1%
- growth inhibition ([12]; at 100.0 µM): 0%
- growth inhibition ([13]; at 1.2 µM): 0%
- growth inhibition ([13]; at 3.7 µM): -2%
- growth inhibition ([13]; at 11.0 µM): 0%
- growth inhibition ([13]; at 33.0 µM): -2%
- growth inhibition ([13]; at 100.0 µM): -1%
- growth inhibition ([14]; at 1.2 µM): 2%
- growth inhibition ([14]; at 3.7 µM): 5%
- growth inhibition ([14]; at 11.0 µM): 2%
- growth inhibition ([14]; at 33.0 µM): 1%
- growth inhibition ([14]; at 100.0 µM): 1%
- growth inhibition [15, 17]: 13%
- growth inhibition [15, 18]: 37%
- growth inhibition ([15]; at 50.0 µM): 0.2%
- growth inhibition ([16]; at 1.2 µM): 0%
- growth inhibition ([16]; at 3.7 µM): 0%
- growth inhibition ([16]; at 11.0 µM): 6%
- growth inhibition ([16]; at 33.0 µM): 4%
- growth inhibition ([16]; at 100.0 µM): 7%

Compound: CCCCCCCCNCCCCCCCC
- growth inhibition ([1]; at 1.2 µM): 4%
- growth inhibition ([1]; at 3.7 µM): 18%
- growth inhibition ([1]; at 11.0 µM): 76% (active)
- growth inhibition ([1]; at 33.0 µM): 99% (active)
- growth inhibition ([1]; at 100.0 µM): 99% (active)
- growth inhibition ([2]; at 1.2 µM): 0%
- growth inhibition ([2]; at 3.7 µM): 2%
- growth inhibition ([2]; at 11.0 µM): 29%
- growth inhibition ([2]; at 33.0 µM): 96% (active)
- growth inhibition ([2]; at 100.0 µM): 99% (active)
- growth inhibition ([3]; at 1.2 µM): 1%
- growth inhibition ([3]; at 3.7 µM): -1%
- growth inhibition ([3]; at 11.0 µM): 24%
- growth inhibition ([3]; at 33.0 µM): 92% (active)
- growth inhibition ([3]; at 100.0 µM): 99% (active)
- growth inhibition ([4]; at 1.2 µM): 12%
- growth inhibition ([4]; at 3.7 µM): 29%
- growth inhibition ([4]; at 11.0 µM): 97% (active)
- growth inhibition ([4]; at 33.0 µM): 100% (active)
- growth inhibition ([4]; at 100.0 µM): 100% (active)
- growth inhibition ([5]; at 1.2 µM): 6%
- growth inhibition ([5]; at 3.7 µM): 3%
- growth inhibition [5, 17]: 67%
- growth inhibition ([5]; at 11.0 µM): 96% (active)
- growth inhibition ([5]; at 33.0 µM): 98% (active)
- growth inhibition [5, 18]: 99% (active)
- growth inhibition ([5]; at 50.0 µM): 99.5% (active)
- growth inhibition ([5]; at 100.0 µM): 98% (active)
- growth inhibition ([6]; at 1.2 µM): 2%
- growth inhibition ([6]; at 3.7 µM): 13%
- growth inhibition [6, 17]: 9%
- growth inhibition ([6]; at 11.0 µM): 77% (active)
- growth inhibition ([6]; at 33.0 µM): 98% (active)
- growth inhibition [6, 18]: 100% (active)
- growth inhibition ([6]; at 50.0 µM): 99.7% (active)
- growth inhibition ([6]; at 100.0 µM): 98% (active)
- growth inhibition ([7]; at 1.2 µM): 50%
- growth inhibition ([7]; at 3.7 µM): 82% (active)
- growth inhibition ([7]; at 11.0 µM): 97% (active)
- growth inhibition ([7]; at 33.0 µM): 98% (active)
- growth inhibition ([7]; at 100.0 µM): 98% (active)
- growth inhibition [8, 17]: 82% (active)
- growth inhibition [8, 18]: 100% (active)
- growth inhibition ([8]; at 50.0 µM): 99.5% (active)
- growth inhibition ([9]; at 1.2 µM): 13%
- growth inhibition ([9]; at 3.7 µM): 21%
- growth inhibition ([9]; at 11.0 µM): 60%
- growth inhibition ([9]; at 33.0 µM): 97% (active)
- growth inhibition ([9]; at 100.0 µM): 97% (active)
- growth inhibition [10, 17]: 65%
- growth inhibition [10, 18]: 100% (active)
- growth inhibition ([10]; at 50.0 µM): 99.1% (active)
- growth inhibition ([11]; at 1.2 µM): 33%
- growth inhibition ([11]; at 3.7 µM): 49%
- growth inhibition [11, 17]: 74% (active)
- growth inhibition ([11]; at 11.0 µM): 95% (active)
- growth inhibition ([11]; at 33.0 µM): 98% (active)
- growth inhibition [11, 18]: 99% (active)
- growth inhibition ([11]; at 50.0 µM): 99.5% (active)
- growth inhibition ([11]; at 100.0 µM): 99% (active)
